Bioassay records: PubChem, National Center for Advancing Translational Sciences (NCATS)
A selection: hits, their analogues and other compounds. The true share with any hit is near 9.4%.
AMA1-RON2 inh – qHTS for Inhibitors of AMA1-RON; Towards Development of Antimalarial Drug Lead: Primary Screen; Potency, µM (highest dose often 58.2 µM), hits mostly inhibitors; Plasmodium falciparum AMA1 (3D7) - RON2 peptide interaction; 0.2% of 360,000 active; AlphaScreen AMA1-biotinylated RON2 peptide binding; note: nearly all actives have a fitted effect of over 45% in size
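AMA1 (3D7) with his tag at 25 nM final met compounds first, then biotinylated RON2 peptide at 25 nM; detection used donor plus acceptor beads, 10 µg/mL apiece, read by AlphaScreen after 30 min at room temperature.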
Pf growth 48h – Primary qHTS for delayed death inhibitors of the malarial parasite plastid, 48 hour incubation | 5.9% of 310,000 active | P. falciparum luciferase growth in erythrocytes, 48 h | Potency, µM (highest dose often 28.7 µM), hits mostly inhibitors
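Erythrocytes infected with P. falciparum carrying an integrated firefly luciferase reporter (2% hematocrit, 0.1% parasitemia final) were exposed to compounds in RPMI 1640 with 0.5% Albumax at 37 C, 5% CO2. Growth inhibition was scored as reduced luminescence.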
SARS PLpro yeast – qHTS of Yeast-based Assay for SARS-CoV PLP; S. cerevisiae expressing SARS-CoV PLpro, growth rescue; Potency, µM (series often up to 32.9 µM), most hits filed as activators; 0.19% of 330,000 active; calls by dose curve; note: nearly all actives have a fitted effect of over 55% in size
Pf growth 96h – Primary qHTS for delayed death inhibitors of the malarial parasite plastid, 96 hour incubation; 6.9% of 320,000 active; Potency, µM (series often up to 28.7 µM), hits mostly inhibitors; AID 504834, 2011; P. falciparum luciferase reporter growth, 96 h
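Readout is luminescence from an integrated firefly luciferase in P. falciparum. Red cells, 2% hematocrit and 0.05% parasitemia final, were cultured with compound through two parasite generations (96 hours) at 37 C, 5% CO2.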
Hits are given with their value; . = inactive; ? = inconclusive; / = no result given; [ ] = remark or other dose. Unless noted, calls come from the whole dose curve; as a rule, active = well fitted curve in the direction sought with a large enough effect; inconclusive = small, poorly fitted or top-dose-only effect, or another doubt; inactive = no such curve, though single readings can be large; an effect the other way counts as inactive or inconclusive.

SMILES | AMA1-RON2 inh | Pf growth 48h | SARS PLpro yeast | Pf growth 96h
CC1CCN(S(=O)(=O)c2cc(C(=O)NC3(C)CCS(=O)(=O)C3)ccc2Br)CC1 (centres undefined) | . | ? | . | 9.3µM
CCNc1nc(Oc2ccc(=O)n(-c3ccccc3)n2)nc(N(C)C)n1 | . | . | . | 2.6µM
N#Cc1cc(Oc2ccccc2)c(-n2nnc3ccccc32)cc1C#N | . | . | . | .
COc1cccc(-c2nc(Oc3cc(C)cc(C)c3)c3ccccc3n2)c1O | / | . | . | .
CCCN1C(=O)CC(=O)N=C1SCC(=O)Nc1ccccc1F | . | / | . | /
O=C(NC1CCCCC1)c1ccc([N+](=O)[O-])o1 | . | 10µM | . | .
CC1(c2nnc(-c3ccccc3)o2)CC(c2ccc([N+](=O)[O-])cc2)=NO1 (centres undefined) | . | / | / | /
O=C(c1cc(-c2ccccc2Cl)nc2ccccc12)N1CCN(c2ccccn2)CC1 | . | / | . | /
Clc1ccccc1-c1cnc2sc(NCc3ccc4c(c3)OCO4)nn12 | . | / | / | /
CC(C)[C@@]1(NC(=O)[C@@H]2C=C3c4cccc5[nH]cc(c45)C[C@H]3N(C)C2)O[C@@]2(O)[C@@H]3CCCN3C(=O)[C@H](Cc3ccccc3)N2C1=O | / | 2.94µM | . | 2.33µM
CCOc1ccc2[nH]cc(C(=O)O)c(=O)c2c1 | . | . | . | /
COc1ccc(-c2nnc(NC(=O)CSc3ccc(C)cc3)s2)cc1OC | . | . | . | .
Cc1nc([N+](=O)[O-])cn1CC(O)c1ccccc1 (centres undefined) | . | . | . | .
O=[N+]([O-])c1ccc(-c2ccc(/C=N/Nc3nc(N4CCCCC4)nc(N4CCCCC4)n3)o2)cc1 | . | ? | . | .
COc1ccc(C[C@@H]2CN3C(=NC[C@@H]3C)N2CCNC(=O)c2ccc(C)c(Br)c2)cc1 | . | ? | . | 13µM
CC(C)N1C(=S)N(Cc2ccco2)C(=O)C1CC(=O)Nc1ccccc1 (centres undefined) | . | 1µM | . | ?
Cc1ccc(CN2CCN(Cc3ccc(-n4cccn4)cc3C)CC2CCO)cc1 (centres undefined) | . | 10µM | . | .
CC1CCN(C(=O)c2ccc(Br)c(S(=O)(=O)N3CCOCC3)c2)CC1 | . | . | . | .
COc1cccc(C(=O)CC(=O)C(=O)Nc2cccc([N+](=O)[O-])c2C)c1 | . | . | . | ?
COc1cc(OC)cc(C2=NC3(CCC(C)CC3)NC2=S)c1 (centres undefined) | . | 10µM | . | .
Cc1cc(C)n(-c2ccc(C(=O)OCC(=O)N3CCN(c4ccccc4)CC3)cc2)n1 | . | / | . | /
COc1ccccc1N1C(=O)C2C(c3ccccc3F)NN(C(=O)c3ccc(C)cc3)C2C1=O (centres undefined) | . | . | . | ?
COc1ccc2cc(CN(CCCN3CCOCC3)Cc3nnnn3C3CCCCC3)c(=O)[nH]c2c1 | . | ? | . | ?
Cc1c(NC(=O)COC(=O)/C=C/c2ccc(Cl)cc2)c(=O)n(-c2ccccc2)n1C | . | . | . | .
COc1ccccc1CNC(=O)C(=O)NCC1CCCO1 (centres undefined) | . | . | . | 5.9µM
SMILES | AMA1-RON2 inh | Pf growth 48h | SARS PLpro yeast | Pf growth 96h
Cc1cc(C)nc(-n2nc(C)c3c(C)c(C)c(C)nc32)n1 | / | / | . | ?
CCOC(=O)c1sc(=S)n(Cc2ccccc2)c1C | . | . | . | .
CC/C=C\C/C=C\C/C=C\C/C=C\C/C=C\CCCC(=O)O | / | . | / | .
Cc1ccc(S(=O)(=O)n2cc(-c3ccccc3)c3ccccc32)cc1 | . | 2.62µM | . | ?
OC[C@@H]1CCCN1Cc1cn(-c2ccccc2)nc1-c1ccc2c(c1)OCO2 | . | 13µM | . | .
CCOc1ccc(S(=O)(=O)N2CCN(C(=S)NCc3ccccc3)CC2)cc1 | . | 2.3µM | . | 2.1µM
CCCNC(=O)C1CCN(S(=O)(=O)c2ccc3c(c2)OCCO3)CC1 | . | ? | . | .
CCOc1ccc(-c2nnc(SCC(=O)NC(C)(C)C)nc2-c2ccc(OCC)c(OC)c2)cc1OC | . | 2.3µM | . | ?
COc1cc(OC)c2c(C)cc(=O)oc2c1 | . | . | . | .
COc1ccc(OC)c(NC(=O)c2cc(-c3cc(C)cc(C)c3O)n[nH]2)c1 | . | / | . | 9.3µM
CCC(=O)NC(=S)NNC(=O)c1ccc(OC)cc1 | . | ? | . | .
